Laboratory results from PubChem BioAssay (NCATS).
Inconclusive results are not listed. Activity calls are given as the source filed them. Calls follow the shape of the dose curve; as a rule, active = well fitted curve in the direction sought with a large enough effect; inconclusive = small, poorly fitted or top-dose-only effect, or another doubt; inactive = no such curve, though single readings can be large or run the other way.

assay: qHTS Assay for Identifying Gametocytocidal Compounds (AID 743244);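 also: actives lower the fluorescent signal which means gametocytes are killed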; conditions: P. falciparum 3D7 stage III-V gametocytes, alamarBlue, 72 h; max response: hits give low values
Outline: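 Fluorescence at Ex 525/Em 598 nm, recorded 24 h after alamarBlue addition, reports residual metabolic activity of 3D7 gametocytes (stages III–V) following 72 h compound exposure at 37 °C, 5% CO2.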
% is scaled to controls: 0 for no effect and ±100 for the full control effect.

| Structure (SMILES) | max response |
| --- | --- |
| C[N+]1(C)CCCC(OC(=O)C(O)(c2ccccc2)c2ccccc2)C1 (centres undefined) | 8.34% (inactive) |
| CC(=O)N(CC(O)CN(C(C)=O)c1c(I)c(C(=O)NCC(O)CO)c(I)c(C(=O)NCC(O)CO)c1I)c1c(I)c(C(=O)NCC(O)CO)c(I)c(C(=O)NCC(O)CO)c1I (centres undefined) | -5.28% (inactive) |
| Cc1c(NC(C)C)c(=O)n(-c2ccccc2)n1C | -2.3% (inactive) |
| CC(=O)[C@@]1(O)CC[C@H]2[C@@H]3C[C@H](C)C4=CC(=O)C=C[C@]4(C)[C@@]3(F)[C@@H](O)C[C@@]21C | -2.09% (inactive) |
